Test systems include T-47D breast; BT-549 breast; MDA-MB-435 melanoma; SW-620 colon; MCF7 breast; HCT-116 colon; HCC-2998 colon; KM12 colon.
Holding throughout (test): NCI-60 one-dose screen, 48 h (100 = growth as untreated, 0 = no growth, -100 = all killed)
Common to all, as to settings: 10 µM unless noted

Compounds without any hit were thinned out: in the full panel of roughly 83,000, 20% have a hit.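 Single-concentration screen, 48 h exposure, 96-well plates. Endpoint: percent growth. Below 10 = active.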 A number with no mark means an inactive call. Calls of active or inactive are those of the source.

Turning to `[2H]c1nc(Nc2ncc(F)c(-c3cc(F)c4nc(C)n(C(C)C)c4c3)n2)c([2H])c([2H])c1CN1CCN(C([2H])([2H])C([2H])([2H])[2H])CC1`, the growth in the experiment with T-47D breast is 54.6%; in the experiment on BT-549 breast, 51.3%; in the experiment with MDA-MB-435 melanoma it was 51.7%; in the experiment with SW-620 colon it was 43.5%; in the experiment with MCF7 breast it was 30.3%; with HCT-116 colon it was 26.1%. The growth was 82.4% in the experiment on HCC-2998 colon and 40.5% in the experiment with KM12 colon.
Take `COc1cc(/C=C/C(=O)c2cccc(-n3cc(-c4ccc(Cl)cc4)[nH]c3=O)c2)cc(OC)c1OC`: the growth is 41.1% in the experiment on T-47D breast; 86.2% in the experiment with BT-549 breast; 27.1% with MDA-MB-435 melanoma; -19.4% (active) in the experiment with SW-620 colon; 11.9% with MCF7 breast; -45.7% (active) in the experiment with HCT-116 colon. The growth with HCC-2998 colon was 75.8%; in the experiment on KM12 colon, 46%.
Turning to `CC(C)(C)c1ccc(C(=O)Nc2sc3c(c2C(N)=O)CCC(=O)C3)cc1`, the growth was -13.7% (active) in the experiment on T-47D breast; -10.3% (active) in the experiment with BT-549 breast; -45.2% (active) in the experiment with MDA-MB-435 melanoma; -36.7% (active) with SW-620 colon; 3.05% (active) with MCF7 breast; -30.5% (active) in the experiment with HCT-116 colon. For the same molecule, the growth in the experiment with HCC-2998 colon was 17.1%; in the experiment on KM12 colon, -55.6% (active).
On to `CC(C)(O)c1cccc(F)c1`, for which the growth with T-47D breast was 140%; with BT-549 breast, 104%; in the experiment with MDA-MB-435 melanoma it was 103%; in the experiment on SW-620 colon, 103%; in the experiment on MCF7 breast, 98.4%; in the experiment on HCT-116 colon, 93.8%. Also, the growth in the experiment with HCC-2998 colon was 105%; in the experiment on KM12 colon, 103%.
Turning to `O=C1Nc2ccc(Cl)cc2/C1=N/N=C/c1c[nH]c2ccccc12`, the growth in the experiment with T-47D breast was 73.4%; in the experiment on BT-549 breast it was 93.5%; in the experiment with MDA-MB-435 melanoma it was 87%; in the experiment on SW-620 colon, 79.2%; in the experiment on MCF7 breast, 71.1%; in the experiment with HCT-116 colon, 75.6%. Moreover, the growth in the experiment with HCC-2998 colon is 101%; in the experiment on KM12 colon, 68.1%.
On to `O=C1C2=C(CCN(Cc3ccccc3)C2)N2CCN=C2N1Cc1ccc(F)cc1F`, for which the growth is 33.4% in the experiment on T-47D breast; 34.6% in the experiment with BT-549 breast; 32.3% with MDA-MB-435 melanoma; 40.9% in the experiment on SW-620 colon; 30.1% in the experiment on MCF7 breast; 23.3% in the experiment on HCT-116 colon. Further, the results for the growth in the experiment on HCC-2998 colon and with KM12 colon were 34.3% and 44.7%, respectively.
For `Nc1ccc(-c2cc3c(Nc4ccc(OCc5cccc(F)c5)c(Cl)c4)ncnc3s2)cc1`, the growth with T-47D breast is 15.4%; in the experiment with BT-549 breast, 61.2%; in the experiment on MDA-MB-435 melanoma, 43.8%; with SW-620 colon, 74.1%; with MCF7 breast, 26.2%; in the experiment on HCT-116 colon, 50.7%. Further, the growth in the experiment with HCC-2998 colon is 38.6%; with KM12 colon, 24%.
On to `CC1(C)N=C(N)N=C(N)N1c1cccc(CN)c1`, for which the growth in the experiment with T-47D breast is 102%; in the experiment with BT-549 breast, 94.6%; in the experiment with MDA-MB-435 melanoma, 104%; in the experiment on SW-620 colon, 98.4%; with MCF7 breast it was 95.9%; in the experiment on HCT-116 colon, 91.3%. The growth was 100% in the experiment with HCC-2998 colon and 101% with KM12 colon.
As to `COc1cc(-c2ncn(/C=C\c3nnco3)n2)cc(C(F)(F)F)c1`, the growth was 28.9% in the experiment with T-47D breast; -13.8% (active) in the experiment with BT-549 breast; 2.34% (active) in the experiment with MDA-MB-435 melanoma; 14.6% with SW-620 colon; 8.23% (active) in the experiment on MCF7 breast; 3.16% (active) in the experiment with HCT-116 colon. Also, the results for the growth with HCC-2998 colon and in the experiment on KM12 colon were 7.01% (active) and 10.7%, respectively.
Consider `CN(C)c1ccc2cc(-c3ccccc3F)c(N)nc2c1`, for which the growth in the experiment on T-47D breast was 27.1%; with BT-549 breast, 25.5%; in the experiment on MDA-MB-435 melanoma it was -9.25% (active); in the experiment on SW-620 colon, 30%; with MCF7 breast it was 27%; in the experiment with HCT-116 colon it was 22.4%. The results for the growth with HCC-2998 colon and with KM12 colon were 54.3% and 26%, respectively.
Turning to `CCCCN1CCN(c2ccc3nc(-c4ccc5nc(-c6ccc(OCC)c(OCC)c6)[nH]c5c4)[nH]c3c2)CC1`, the growth in the experiment with T-47D breast is 39.9%; in the experiment on BT-549 breast, -23% (active); in the experiment with MDA-MB-435 melanoma, -41.2% (active); with SW-620 colon, -80.3% (active); in the experiment on MCF7 breast, -69.6% (active); in the experiment on HCT-116 colon it was -79.7% (active). Moreover, the growth in the experiment on HCC-2998 colon was -80.4% (active); in the experiment with KM12 colon, -65.6% (active).
On to `Cn1cc(-c2ccc3ncc(-c4ccc(CC(=O)Nc5cc(C(C)(C)C)nn5C)cc4)cc3c2)cn1`, for which the growth with T-47D breast was -3.95% [30 µM] (active); in the experiment on BT-549 breast it was -2.02% [30 µM] (active); with MDA-MB-435 melanoma, 2.73% [30 µM] (active); with SW-620 colon it was 22.2% [30 µM]; in the experiment on MCF7 breast, 2.17% [30 µM] (active); in the experiment with HCT-116 colon it was 20.4% [30 µM]. In addition, the growth with HCC-2998 colon is 29.6% [30 µM]; in the experiment with KM12 colon, -40.1% [30 µM] (active).
For `CCCCCCCCN(CCCCCCCC)C(=N)c1ccnc2ccccc12`, the growth is -62.9% (active) in the experiment with T-47D breast; 66.2% with BT-549 breast; -82.3% (active) with MDA-MB-435 melanoma; -68.1% (active) in the experiment on SW-620 colon; -74.6% (active) with MCF7 breast; -92.3% (active) in the experiment on HCT-116 colon. Besides, the growth in the experiment with HCC-2998 colon is -84.1% (active); in the experiment with KM12 colon, -82.7% (active).
On to `Nc1c(-c2nc3ccccc3c(=O)[nH]2)nnn1-c1ccc(Cl)cc1`, for which the growth is 27.2% in the experiment with T-47D breast; 77.8% in the experiment with BT-549 breast; 83.3% with MDA-MB-435 melanoma; 99.2% in the experiment on SW-620 colon; 90% with MCF7 breast; 78.8% with HCT-116 colon. For the same molecule, the growth was 104% in the experiment on HCC-2998 colon and 82.8% with KM12 colon.

For the origin of these results see PubChem BioAssay (NCI).
